An excerpt weighted towards active compounds, which were near 2.1% of everything screened.
PfM18AAP inh – PfM18AAP enzyme inhibition; AID 1822; inhibition, % at 7.35 µM; recombinant PfM18AAP, H-Glu-NHMec fluorogenic cleavage; hit rate 1.2% among 290,000;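 active = inhibition above the campaign mean inhibition over all tested compounds plus 3 SD, cut at about 28% in these data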;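 also: 0% = plate median of test compound wells and 100% = 2 mM ZnCl2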
Calb FLC – affects C. albicans growth with fluconazole. C. albicans CaCi-2 (fluconazole-resistant clinical isolate) + fluconazole, Alamar Blue growth, 48 h. hit rate 0.57% among 300,000. growth inhibition, % (concentration not given with the values);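 active = growth inhibition above about 58% in most replicates, limit read from the data, passing the limit was not always enough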;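 also: all wells also contain fluconazole at 8 µg/ml as a sub-toxic cotreatment; 0% = median of DMSO wells and 100% = median of geldanamycin control wells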
CTSL1 counter – blocks F. hepatica cathepsin L1 in PFM18AAP counter-screen | inhibition, % at 5.96 µM | hit rate 0.49% among 300,000 | recombinant F. hepatica cathepsin L1, Z-Leu-Arg-MCA fluorescence;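 active = inhibition above the mean of all tested compounds plus 3 SD, set per screening campaign, cut at about 17% in these data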;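 also: 0% = plate median of test compound wells and 100% = 1 µM Z-Phe-Ala-diazomethylketone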
Rin1 Abl inh – blocks binding of human Rin1 to Abl. P00519+Q13671. TR-FRET Rin1/Abl binding, biochemical. inhibition, % at 7.35 µM. hit rate 0.4% among 360,000. AID 588664; in the data active = inhibition above about 5%, passing the limit was not always enough
An asterisk follows results filed as active.

CN1CCN(c2ccccc2NC(=O)c2ccc(F)cc2)CC1 was read as PfM18AAP inh -5, Calb FLC 4, CTSL1 counter -1 and Rin1 Abl inh -3.
Screening O=C(Nc1cccc(N=Cc2cc(Br)cc(Br)c2O)c1)c1ccco1 returned PfM18AAP inh 14, Calb FLC 20, CTSL1 counter -2 and Rin1 Abl inh 1.
For Oc1ccc(COCc2ccccc2)c2cccnc12 the results were PfM18AAP inh 3, Calb FLC 1, CTSL1 counter 1 and Rin1 Abl inh 1.
Screening CC1=NN(c2ccccc2)C(=O)/C1=C/c1cccs1 returned PfM18AAP inh 18, Calb FLC -4, CTSL1 counter -3 and Rin1 Abl inh -1.
C[n+]1c2n(c3ccccc31)N=C(c1ccc(-c3ccccc3)cc1)CS2 was read as PfM18AAP inh -4, Calb FLC 103*, CTSL1 counter 4 and Rin1 Abl inh -4.
For CCN(CC)c1ccc(C=Nc2cc(C)ccc2C)c(O)c1 the results were PfM18AAP inh 5, Calb FLC -13, CTSL1 counter 1 and Rin1 Abl inh -2.
`O=c1c2ccccc2cnn1Cc1n[nH]c(=S)n1-c1cc(Cl)cc(Cl)c1` gave PfM18AAP inh 30*, Calb FLC 0, CTSL1 counter 3 and Rin1 Abl inh -3.
Screening N=C1/C(=C\c2coc3ccccc3c2=O)C(=O)N=C2SC(c3ccncc3)=NN12 returned PfM18AAP inh 0, Calb FLC -4, CTSL1 counter 5 and Rin1 Abl inh -2.
Screening C/C=C\C=C/C(=O)Nc1cccc(C2=NOC3(C2)C[C@@H](C(N)=O)N(C(=O)[C@H]2CCC(=O)N2)C3)c1 (some centres undefined) returned Calb FLC -9, CTSL1 counter 20* and Rin1 Abl inh 0.
`CN(C)c1nc(=NCc2ccco2)ss1` gave PfM18AAP inh 47*, CTSL1 counter 0 and Rin1 Abl inh 1.
Screening CCCCC[C@@H]1C=C(C(=O)O)[C@H](c2ccc(OC)c(OC)c2)N1S(=O)(=O)c1ccc(C)cc1 returned Rin1 Abl inh -2.
Screening CC1(C)CC(=O)C2=C(C1)c1c(ccc3ccccc13)NC2c1ccc(Br)o1 (centres undefined) returned PfM18AAP inh -30, Calb FLC -6, CTSL1 counter 57* and Rin1 Abl inh 2.
Screening COc1ccccc1C1c2[nH]c3ccccc3c2C[C@H]2C(=O)N(C3CCN(Cc4ccccc4)CC3)CC(=O)N12 (some centres undefined) returned PfM18AAP inh -4, Calb FLC -3, CTSL1 counter -2 and Rin1 Abl inh 2.
Screening CCn1c(COc2ccc(=O)n(-c3ccccc3)n2)nnc1SCc1cccc(OC)c1 returned PfM18AAP inh -6, Calb FLC 85*, CTSL1 counter 3 and Rin1 Abl inh 4.
`CCOC(=O)c1cnc(-n2nc(C)cc2C)nc1Nc1ccccc1OC` gave PfM18AAP inh 0.
O=C(Cc1ccccc1)Nc1nc2ccccc2s1 was read as PfM18AAP inh 3, Calb FLC -29, CTSL1 counter -1 and Rin1 Abl inh -3.
For C=CCN1C(=O)C2(NNc3ccccc3O2)c2ccccc21 (centres undefined) the results were PfM18AAP inh 31*, Calb FLC 11, CTSL1 counter 3 and Rin1 Abl inh -1.
O=C(O)C1C(c2ccccc2)C(C(=O)Oc2ccccc2)C1c1ccccc1 (centres undefined) was read as PfM18AAP inh 7, Calb FLC 40, CTSL1 counter 3 and Rin1 Abl inh -4.
`Cc1ccc2cc(C=C(C#N)C#N)c(N3CCCCC3)nc2c1` gave PfM18AAP inh 7, Calb FLC 58*, CTSL1 counter -3 and Rin1 Abl inh -2.
`O=c1c2ccccc2ncn1Cc1ccc(Cl)cc1` gave PfM18AAP inh -2, Calb FLC -11, CTSL1 counter 0 and Rin1 Abl inh -3.
Screening O=C(COC(=O)CNC(=O)c1cccc(F)c1)NCCC1=CCCCC1 returned PfM18AAP inh -5, Calb FLC -37, CTSL1 counter 22* and Rin1 Abl inh -1.
Screening CCOc1ccc(N(CC(=O)N2CCOCC2)S(=O)(=O)c2ccc(Cl)cc2)cc1 returned PfM18AAP inh 9, Calb FLC 1, CTSL1 counter -2 and Rin1 Abl inh 3.
For C/C(=N\NC(=O)CC#N)C1COc2ccccc2O1 (centres undefined) the results were PfM18AAP inh 29*, Calb FLC -18, CTSL1 counter 2 and Rin1 Abl inh 0.
Screening Cc1nc2c(Br)cc(Br)cc2cc1O returned PfM18AAP inh -16, Calb FLC 0, CTSL1 counter 6 and Rin1 Abl inh -4.
`Cc1ccc2c(c1)C(=O)C(=O)N2CCOc1ccccc1` gave PfM18AAP inh 39*, Calb FLC -15, CTSL1 counter -3 and Rin1 Abl inh -6.
